Test [1] in a line: circadian clock period modulators, cell-based, LOPAC library, luminescence reporter (AID 2774).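 Further: values are relative to mean of DMSO wells on each plate.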 The note with it: circadian reporter cells, at 7 µM, actives lie on both sides.
Test [2] is described as follows: hESC survival regulators, cell-based (AID 493140).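 Further: cells exposed to compounds for four days before counting.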 Conditions: human embryonic stem cell survival screen; stronger effect = higher value.

A number with no mark means an inactive call. How the calls were made is not given here.

Take `COC(=O)Nc1nc2ccc(C(=O)c3cccs3)cc2[nH]1`: the period change in test [1] is -0.58 h. In test [2], the survival was 1.17.

With `C[C@]12CC[C@@H]3c4ccc(O)cc4CC[C@H]3[C@@H]1CCC2=O`, the period change in test [1] was -0.125 h. In addition, the survival in test [2] was 2.5.

Regarding `CN1CCN(C(c2ccccc2)c2ccccc2)CC1`, the survival in test [2] was 4.58. The same measure, in the same setting: for `Cc1c(N(C)C)c(=O)n(-c2ccccc2)n1C` the value was 13.6. With `CC(C)NCC(O)COc1ccc(COCCOC(C)C)cc1` (configuration not stated), in test [2], the survival is 6.5. As for `CCOC(=O)C1=C(C)NC(C)=C(C(=O)OC)C1c1cccc(Cl)c1Cl` (configuration not stated), in test [1], the period change is -0.06 h. In addition, the survival in test [2] is 15.7. The like results for `O=C(CCNNC(=O)c1ccncc1)NCc1ccccc1` were, in that order, -0.045 h and 17.5.

As to `Cc1c(Nc2ncccc2C(=O)O)cccc1C(F)(F)F`, the survival in test [2] was 3.67. Turning to `C[C@]12C=CC(=O)C=C1CC[C@H]1[C@@H]3C[C@@H](O)[C@](O)(C(=O)CO)[C@@]3(C)C[C@H](O)[C@@]12F`, the period change in test [1] is -0.51 h. Moreover, in test [2], the survival is 13.9.

Take `C[C@H](N)[C@H](O)c1cccc(O)c1`: the survival in test [2] is 28.4. Same read-out and setting: for `CCC(=O)O[C@]1(C(=O)SCF)[C@H](C)C[C@H]2[C@@H]3C[C@H](F)C4=CC(=O)C=C[C@]4(C)[C@@]3(F)[C@@H](O)C[C@@]21C` the value was 6.58. Still for that read-out and setting: for `Cc1cccc(C)c1NC(=O)C(C)N` (configuration not stated) the value was 11.7; for `Nc1ncnc2c1ncn2[C@@H]1O[C@H](COP(=O)(O)O)[C@@H](O)[C@H]1O`, 7.33. With `Cc1scc2c1N(C(=O)CN1CCN(C)CC1)c1ccccc1NC2=O`, the period change in test [1] was 0.165 h. Further, the survival in test [2] is 11.3. `COc1ccc(C(=O)c2ccccc2O)c(O)c1`: the survival in test [2] is 1.42. Still for that read-out and setting: for `CC(=O)[C@@]1(O)CC[C@H]2[C@@H]3C[C@H](C)C4=CC(=O)C=C[C@]4(C)[C@@]3(F)[C@@H](O)C[C@@]21C` the value was 6.17. Same read-out and setting: the same measure for `O=C(O)CCCC[C@@H]1SC[C@@H]2NC(=O)N[C@@H]21`: 18.6; for `CC(=O)OCC(=O)[C@@]1(O)[C@H](C)C[C@H]2[C@@H]3CCC4=CC(=O)C=C[C@]4(C)[C@@]3(F)[C@@H](O)C[C@@]21C`: 16.5. The same measure, in the same setting: for `Cc1ncc([N+](=O)[O-])n1CC(O)CCl` (configuration not stated) the value was 23.5; for `COc1ccc2nc(S(=O)Cc3ncc(C)c(OC)c3C)[nH]c2c1` (configuration not stated), 10.2.

Turning to `CC(=O)OC(C)C[N+](C)(C)C` (configuration not stated), the period change in test [1] is -0.04 h. Further, the survival in test [2] was 1.33. Consider `Nc1[nH]c(=O)ncc1F`, for which the survival in test [2] was 2.42. In the case of `CN1CCC(=C2c3ccccc3C=Cc3ccccc32)CC1`, the period change in test [1] is 0.015 h. For the same compound, in test [2], the survival was 13.7. On to `C[C@]12CC[C@@H]3c4ccc(O)cc4CC[C@H]3[C@@H]1C[C@@H](O)[C@@H]2O`, for which the survival in test [2] is 7.75.

These data come from PubChem BioAssay.
